What was measured:
[1] = test system: Human papillomavirus type 1a protein E7 (residues 44-93); assay: small molecules binding HPV E7 44-93 – biochemical, small-molecule microarray, residues 44-93, 635 nm fluorescence, primary screen (AID 1108); details: fluorescence 635 nm, higher = more signal;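 further: E7 fragment applied at 1 µg/mL in TBST for 1 h at 4 C; score combines spot fluorescence with its signal to noise ratio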
[2] = hepatitis C replication reporter changes, two-sided – Huh7 cells, luciferase reporter, HCV replication inhibitor project, primary screen (AID 1109); details: Huh7 HCV replicon luciferase reporter, 48 h; higher = more signal;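 further: huh7 hepatoma cells harbouring a luciferase neomycin HCV replicon reporter; luciferase luminescence as measure of HCV replicon replication; test concentration not given here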
[3] = target: Left-right determination factor 2 (Homo sapiens) (UniProt O00292); assay: small molecules binding LEFTY2 protein – biochemical, small-molecule microarray, 635 nm fluorescence scan, primary screen (AID 1110); details: higher = more signal
[4] = target: Calmodulin-1 (Homo sapiens) (UniProt P0DP23); assay: small molecules binding calmodulin-1 with EGTA – biochemical, small-molecule microarray, Cy5-labelled CALM1, profiling panel (AID 1111); details: Cy5-CALM1 binding fluorescence, higher = more signal;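 further: labelled calmodulin applied in Tris saline Tween buffer holding calcium plus EGTA and DTT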
[5] = target: Calmodulin-1 (Homo sapiens) (UniProt P0DP23); assay: small molecules binding Ca-loaded calmodulin-1 – biochemical, small-molecule microarray, Cy5-labelled CALM1, plus calcium, artefact control for SMM control-protein annotation, profiling panel (AID 1112); details: Cy5-CALM1 binding fluorescence, higher = more signal;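 further: score merges spot fluorescence with signal to noise from triplicate slides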
[6] = probe aWnt5a binding to arrayed compounds – biochemical, biotinylated probe, 635/667 nm fluorescence, primary screen (AID 1113); details: small-molecule microarray, higher = more signal;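 further: score merges 667 nm fluorescence intensity with signal-to-noise per printed feature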
[7] = probe aShh binding to arrayed compounds – biochemical, biotinylated probe, 635/667 nm fluorescence, primary screen (AID 1114); details: small-molecule microarray, higher = more signal;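 further: probe is biotin-labelled aShh protein from a stem cell growth factor screen; measures binding of labelled protein to compounds printed on the slide; score merges feature fluorescence at 667 nm with signal-to-noise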
[8] = probe aNog binding to arrayed compounds – biochemical, biotinylated probe, 635/667 nm fluorescence, primary screen (AID 1115); details: small-molecule microarray, higher = more signal;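 further: probe is biotinylated aNog protein used at 0.15 µg/mL for 1 h at 4 C; z-score combines 667 nm fluorescence of each spot with its signal to noise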
[9] = target: Torsin-1A-interacting protein 1 (Homo sapiens) (UniProt Q5JTV8); assay: compound microarray binding of lysate hLAP1 – cell lysate, small-molecule microarray, COS7 lysate, 635/667 nm fluorescence, primary screen (AID 1116); details: 635 nm fluorescence, higher = more signal
[10] = target: Alpha-bungarotoxin (Bungarus multicinctus) (UniProt P60615); assay: compounds binding labelled alpha-BTX control protein – biochemical, small-molecule microarray, Alexa647 label, 635/667 nm fluorescence, artefact control for SMM control protein annotation, profiling panel (AID 1117); details: alpha-BTX-A647 binding fluorescence, higher = more signal
Alpha-bungarotoxin (Bungarus multicinctus), sequence (P60615 whole entry, looked up): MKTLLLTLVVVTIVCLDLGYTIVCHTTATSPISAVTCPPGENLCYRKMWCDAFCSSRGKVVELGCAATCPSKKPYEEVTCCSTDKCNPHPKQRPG

Torsin-1A-interacting protein 1 (Homo sapiens), sequence (Q5JTV8 whole entry, looked up): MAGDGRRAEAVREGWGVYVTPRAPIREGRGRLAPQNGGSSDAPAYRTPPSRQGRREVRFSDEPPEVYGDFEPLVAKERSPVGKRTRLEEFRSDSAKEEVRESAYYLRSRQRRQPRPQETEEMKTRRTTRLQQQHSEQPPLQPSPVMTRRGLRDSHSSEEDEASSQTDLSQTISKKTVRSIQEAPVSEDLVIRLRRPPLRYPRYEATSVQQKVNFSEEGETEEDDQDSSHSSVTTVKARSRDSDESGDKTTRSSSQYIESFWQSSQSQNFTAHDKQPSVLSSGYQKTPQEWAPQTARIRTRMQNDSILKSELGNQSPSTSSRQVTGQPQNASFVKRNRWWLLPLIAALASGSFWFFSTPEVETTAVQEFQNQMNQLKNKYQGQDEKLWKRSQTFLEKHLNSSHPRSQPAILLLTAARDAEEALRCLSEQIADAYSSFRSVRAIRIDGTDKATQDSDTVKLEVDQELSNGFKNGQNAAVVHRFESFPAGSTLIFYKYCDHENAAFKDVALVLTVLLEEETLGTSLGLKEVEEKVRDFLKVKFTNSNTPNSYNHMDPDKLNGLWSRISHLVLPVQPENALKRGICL
Left-right determination factor 2 (Homo sapiens), sequence (O00292 whole entry, looked up): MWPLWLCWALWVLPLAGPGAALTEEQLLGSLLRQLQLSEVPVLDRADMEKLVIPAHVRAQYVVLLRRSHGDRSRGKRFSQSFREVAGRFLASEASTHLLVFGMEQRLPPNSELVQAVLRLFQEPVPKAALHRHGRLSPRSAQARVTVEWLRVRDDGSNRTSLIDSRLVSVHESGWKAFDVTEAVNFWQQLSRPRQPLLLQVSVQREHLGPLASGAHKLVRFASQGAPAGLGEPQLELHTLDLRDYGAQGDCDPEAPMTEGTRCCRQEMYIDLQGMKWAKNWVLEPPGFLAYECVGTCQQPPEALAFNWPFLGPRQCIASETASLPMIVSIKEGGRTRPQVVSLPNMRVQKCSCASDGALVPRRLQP

Row | Compound | composite z-score [1] | z-score [2] | composite z-score [3] | composite z-score [4] | composite z-score [5] | composite z-score [6] | composite z-score [7] | composite z-score [8] | composite z-score [9] | composite z-score [10]
1 | C=CCNC(=O)[C@H]1[C@@H]2C(=O)O[C@@H](c3ccccc3)[C@@H](c3ccccc3)N2[C@@H](c2ccc(O)cc2)[C@]12C(=O)Nc1ccc(C#CC3=CCCCC3)cc12 | 1.32 | -1.83 | 0.71 | 0.887 | 0.571 | 0.163 | 0.951 | 0.587 | 1.11 | 0.491
2 | Cc1ccc(S(=O)(=O)N2[C@@H](c3ccccc3)C(C(=O)O)=CC[C@H]2c2ccc(C#N)cc2)cc1 | 1.24 | -0.494 | -0.145 | 0.302 | -0.269 | 0.0267 | 0.385 | 0.823 | 1.84 | 1.57
3 | C=CC(CO)NC(=O)OCC1c2ccccc2-c2ccccc21 (stereo not given) | 0.0077 | -0.479 | 0.407 | -0.0914 | -0.885 | 0.048 | -0.426 | -0.208 | -0.141 | 0.252
4 | COC(=O)C1=CC(CCCO)=CC(c2ccc(CN3CCCC3)cc2)N(Cc2sc3ccccc3c2Cl)C=C1C(=O)OC (stereo not given) | 1.34 | -0.574 | 1.17 | 2.96 | 1.22 | 0.0625 | 0.661 | 2.08 | 3.75 | 3.77
5 | COCCOC(=O)N1C(=O)[C@@]2(c3ccccc31)[C@H](c1ccc(OCCO)cc1)N1[C@H](c3ccccc3)[C@H](c3ccccc3)OC(=O)[C@H]1[C@@H]2C(=O)N1CCN(c2ncccn2)CC1 | 1.41 | -1.47 | 1.06 | 1.51 | 0.039 | -0.001 | -0.043 | 0.998 | 1.5 | 1.26
6 | NC(=O)N1C(=O)C2C(C1=O)C1C=C(CCCO)C2C(c2ccc(CN3CCCC3)cc2)N1Cc1cccc(OC(F)(F)F)c1 (stereo not given) | 0.433 | -3.48 | 0.565 | 0.011 | -0.202 | -0.104 | 0.296 | 0.429 | -0.226 | 0.546
7 | [N-]=[N+]=NCc1ccccc1C[C@]1(C(=O)N2CCCCC2)N=C(c2ccc(OCCCO)cc2)O[C@H]1c1ccccc1 | 0.809 | -3.2 | -1.05 | 0.816 | 0.407 | 0.105 | 0.134 | 0.437 | 1.11 | -0.049
8 | CN1C(=O)C2C(C1=O)C1C=C(c3ccc(CO)cc3)C2C(c2cccs2)N1C (stereo not given) | 0.104 | 0.706 | -0.112 | 1.47 | 0.312 | -0.1 | -0.0553 | -0.12 | 2.17 | 1.86
9 | COc1ccc([Si](C)(C)[C@H]2[C@H](CCO)O[C@@]3(C(=O)N(Cc4ccc(N5CCOC5=O)cc4)c4ccccc43)[C@@H]2C)cc1 | 1.11 | -3.71 | -0.284 | 0.854 | 0.455 | -0.12 | 0.151 | 0 | 0.248 | 0.93
10 | O=C1NC(=O)C2C1C=CC(C(O)c1cccc(O)c1)N2Nc1ccc(Cl)cc1Cl (stereo not given) | -0.429 | -0.591 | -0.715 | 0.741 | 0.675 | -0.104 | -0.212 | -0.237 | -0.369 | 0.369
11 | CN1C(=O)[C@]2(CCC(=O)OC(C)(C)C)N=C(c3ccc(OCCCO)cc3)O[C@@H]2c2ccccc21 | 1.45 | -2.88 | -0.0515 | 0.147 | -0.0006 | 0.0279 | 0.275 | 0.346 | 0.973 | 1.14
12 | Cc1ccc(S[C@]2(C(=O)NCC(F)(F)F)CC(=O)N(C3CCCCC3)[C@@H]2c2ccc(CO)cc2)cc1 | 0.82 | -0.759 | -0.431 | 1.26 | 0.27 | -0.1 | 0.0875 | -0.546 | -0.163 | 0.28
13 | CCCC[C@@H](O)C1=C(COC)Cn2c(=O)n(-c3ccccc3)c(=O)n2[C@H]1CO | -0.877 | 1.36 | -0.1 | -0.97 | -0.694 | -0.172 | -0.2 | 0.474 | 0.0334 | -0.115
14 | CCCCN1CC=CC23O[C@@H]4C=CCOC(=O)[C@@H]4[C@H]2C(=O)N(C(CO)C(C)C)[C@@H]3C1=O (stereo not given in full) | -0.321 | -1.23 | -0.383 | -0.782 | -0.828 | -0.173 | -0.138 | -0.381 | -0.457 | -0.843
15 | C=CCC(OC(C)=O)[C@@H]1[C@@H](N(Cc2ccc(-c3ccccc3)cc2)C(=O)c2ccc(-c3ccccc3)cc2)c2cc(OCCCO)ccc2N1C(=O)c1ccc2ccccc2n1 (stereo not given in full) | 0.0942 | -0.0356 | 0.108 | 0.19 | 0.531 | -0.184 | -0.214 | -0.335 | 0.276 | -0.282
16 | CCC[C@@H]1C=C(C(=O)OCC)[C@H](c2ccccc2)N1S(=O)(=O)c1ccc(C)cc1 | 1.04 | -1.84 | 1.06 | 1.99 | 0.409 | 0.145 | -0.195 | -0.413 | 1.69 | 1.26
17 | COc1ccc(C#Cc2ccc3c(c2)[C@]2(C(=O)N3)[C@H](C(=O)Nc3nc4ccccc4s3)[C@H]3C(=O)O[C@H](c4ccccc4)[C@H](c4ccccc4)N3[C@@H]2c2ccc(OCCO)cc2)cc1 | 0.801 | -2.03 | 0.651 | 2.19 | 0.915 | 0.0377 | 0.337 | 0.302 | 2.08 | 1.75

From PubChem BioAssay
